Data from the supplement of paper PMC10849652.
About 8,800 targets were measured; listed, in parts, are those with a hit and a random draw of the rest. About 0.5% of all pairs of compound and target were hits. Unmarked numbers belong to inactive results.

How the values were obtained:
Test in all cases: log2 fold change, soluble protein after heating vs DMSO (PISA); higher = thermal stabilisation; K562 lysate, 10 uM; active = over 0.2 and 3.5 SD of the protein, either way, in both replicates (recomputed)
ibrutinib = compound: C=CC(=O)N1CCC[C@@H](n2nc(-c3ccc(Oc4ccccc4)cc3)c3c(N)ncnc32)C1 [ibrutinib]
Procedure, shortened: (§1)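 The values are log-two fold changes in thermal stability compared with solvent controls and come from duplicates. They were obtained by TMTpro 16plex LC-MS/MS, with channel sums equalised, on the supernatant after 21,000xg for 90 min. That supernatant came from crude K562 extract at 1 mg/mL protein treated with 10 μM compound for 30 min, heated for 3 min across 48°C-58°C, pooled and brought to 0.5% NP-40 at 4°C.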

[1] = compound: CC(=O)c1cnc2ccc(-c3cc(Cl)c(O)c(Cl)c3)nc2c1N[C@H]1CC[C@H](CN(C)C)CC1
Procedure, shortened: as §1

ralimetinib = compound: CC(C)(C)Cn1c(N)nc2ccc(-c3[nH]c(C(C)(C)C)nc3-c3ccc(F)cc3)nc21 [ralimetinib]
Procedure, shortened: as §1

[2] = compound: CC(C)(O)CC(=O)NCCn1ccc2ncnc(Nc3ccc(Oc4cccc(C(F)(F)F)c4)c(Cl)c3)c21
Procedure, shortened: as §1

[3] = compound: CC(C)C1=C2N=C(C=C(N2N=C1)NCC3=CC=CC=C3)NCCCCCCN
Procedure, shortened: as §1

[4] = compound: CC1=C(C(CC(=O)N1)C2=CC=C(C=C2)C(F)(F)F)C(=O)NC3=C(C=C4C(=C3)C=NN4)F
Procedure, shortened: as §1

[5] = compound: CC1=C(C2=C(C=C1)C(=O)C3=CC=CC=C3N2CCCN)C
Procedure, shortened: as §1

[6] = compound: CC1=C(C=C(C=C1)NC(=O)C2=CC(=CC=C2)C(C)(C)C#N)NC3=CC4=C(C=C3)N=CN(C4=O)C
Procedure, shortened: as §1

[7] = compound: CC1=C(C=C(C=C1)NC(=O)C2=CC(=CC=C2)N(C)C)NC(=O)C3=CC=C(C=C3)O
Procedure, shortened: as §1

[8] = compound: CC1=CC=C(C=C1)SC2=C3C=C(SC3=CN=C2)C(=O)N
Procedure, shortened: as §1

vemurafenib = compound: CCCS(=O)(=O)Nc1ccc(F)c(C(=O)c2c[nH]c3ncc(-c4ccc(Cl)cc4)cc23)c1F [vemurafenib]
Procedure, shortened: as §1

[9] = compound: CCCS(=O)(=O)Nc1ccc(F)c(C(=O)c2c[nH]c3ncc(Cl)cc23)c1F
Procedure, shortened: as §1

barasertib = compound: CCN(CCCOc1ccc2c(Nc3cc(CC(=O)Nc4cccc(F)c4)[nH]n3)ncnc2c1)CCOP(=O)(O)O [barasertib]
Procedure, shortened: as §1

[10] = compound: CC[C@@H]1C(=O)N(C)c2cnc(Nc3ccc(C(=O)NC4CCN(C)CC4)cc3OC)nc2N1C1CCCC1
Procedure, shortened: as §1

volasertib = compound: CC[C@@H]1C(=O)N(C)c2cnc(Nc3ccc(C(=O)N[C@H]4CC[C@H](N5CCN(CC6CC6)CC5)CC4)cc3OC)nc2N1C(C)C [volasertib]
Procedure, shortened: as §1

[11] = compound: CCn1c(C(=O)N(C2CC2)C2CC2)cc2c3c(ncn3C)c(Nc3cc(C)n(C)n3)nc21
Procedure, shortened: as §1

[12] = compound: CCn1cc(-c2ccnc3[nH]c(-c4cccc(CN(C)C)c4)cc23)c(-c2ccc(NC(=O)N(C)C)cc2)n1
Procedure, shortened: as §1

[13] = compound: CN1CCC(CNc2ccc3ncc(-c4cccc(OC(F)(F)F)c4)n3n2)CC1
Procedure, shortened: as §1

saracatinib = compound: CN1CCN(CCOc2cc(OC3CCOCC3)c3c(Nc4c(Cl)ccc5c4OCO5)ncnc3c2)CC1 [saracatinib]
Procedure, shortened: as §1

sotrastaurin = compound: CN1CCN(c2nc(C3=C(c4c[nH]c5ccccc45)C(=O)NC3=O)c3ccccc3n2)CC1 [sotrastaurin]
Procedure, shortened: as §1

UniProt P50336, sequence (P50336 whole entry, looked up): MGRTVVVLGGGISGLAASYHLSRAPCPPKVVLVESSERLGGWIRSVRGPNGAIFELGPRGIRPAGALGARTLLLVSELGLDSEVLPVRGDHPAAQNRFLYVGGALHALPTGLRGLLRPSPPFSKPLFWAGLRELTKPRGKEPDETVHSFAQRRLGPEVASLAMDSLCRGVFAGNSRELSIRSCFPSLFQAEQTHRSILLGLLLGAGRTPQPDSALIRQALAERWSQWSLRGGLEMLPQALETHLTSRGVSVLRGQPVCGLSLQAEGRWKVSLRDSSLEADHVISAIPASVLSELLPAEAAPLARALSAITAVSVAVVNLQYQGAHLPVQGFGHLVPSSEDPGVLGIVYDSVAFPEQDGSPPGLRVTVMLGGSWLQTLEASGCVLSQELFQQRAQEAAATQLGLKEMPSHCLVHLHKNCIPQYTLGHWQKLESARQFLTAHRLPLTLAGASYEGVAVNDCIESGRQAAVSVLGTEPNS
UniProt Q96C36, sequence (Q96C36 whole entry, looked up): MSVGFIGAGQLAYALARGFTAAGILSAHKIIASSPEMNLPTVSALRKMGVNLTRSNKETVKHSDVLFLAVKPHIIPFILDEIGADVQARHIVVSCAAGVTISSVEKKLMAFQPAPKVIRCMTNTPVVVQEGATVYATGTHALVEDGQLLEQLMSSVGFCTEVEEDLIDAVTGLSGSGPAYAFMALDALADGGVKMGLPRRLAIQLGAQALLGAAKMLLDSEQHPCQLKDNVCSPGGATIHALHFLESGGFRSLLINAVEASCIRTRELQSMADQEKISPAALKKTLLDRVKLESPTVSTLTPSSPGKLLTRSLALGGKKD
UniProt P18031, sequence (P18031 whole entry, looked up): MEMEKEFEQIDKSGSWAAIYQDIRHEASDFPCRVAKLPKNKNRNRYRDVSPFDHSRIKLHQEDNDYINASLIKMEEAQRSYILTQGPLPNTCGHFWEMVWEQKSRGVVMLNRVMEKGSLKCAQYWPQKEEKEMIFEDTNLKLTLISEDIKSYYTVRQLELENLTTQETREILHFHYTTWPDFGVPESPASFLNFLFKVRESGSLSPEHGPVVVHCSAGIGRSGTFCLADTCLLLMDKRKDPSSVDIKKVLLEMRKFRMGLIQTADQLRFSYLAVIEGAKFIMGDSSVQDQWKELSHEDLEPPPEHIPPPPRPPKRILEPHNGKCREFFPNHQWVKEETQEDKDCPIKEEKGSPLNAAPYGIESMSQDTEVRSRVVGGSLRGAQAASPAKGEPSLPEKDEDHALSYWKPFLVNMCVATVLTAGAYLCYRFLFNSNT
UniProt Q9BTU6, sequence (Q9BTU6 whole entry, looked up): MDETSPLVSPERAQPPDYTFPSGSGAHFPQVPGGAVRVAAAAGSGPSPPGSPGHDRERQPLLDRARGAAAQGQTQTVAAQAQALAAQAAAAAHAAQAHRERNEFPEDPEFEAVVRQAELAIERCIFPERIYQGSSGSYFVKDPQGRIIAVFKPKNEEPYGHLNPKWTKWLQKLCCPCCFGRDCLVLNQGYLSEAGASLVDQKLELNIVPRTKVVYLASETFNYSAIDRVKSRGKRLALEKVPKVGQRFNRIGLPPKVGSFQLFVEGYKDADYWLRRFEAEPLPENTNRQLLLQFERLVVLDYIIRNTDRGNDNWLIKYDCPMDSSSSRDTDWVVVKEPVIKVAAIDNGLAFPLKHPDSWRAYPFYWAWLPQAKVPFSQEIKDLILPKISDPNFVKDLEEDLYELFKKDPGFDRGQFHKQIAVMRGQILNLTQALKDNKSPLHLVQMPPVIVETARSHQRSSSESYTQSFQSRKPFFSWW
UniProt Q13492, sequence (Q13492 whole entry, looked up): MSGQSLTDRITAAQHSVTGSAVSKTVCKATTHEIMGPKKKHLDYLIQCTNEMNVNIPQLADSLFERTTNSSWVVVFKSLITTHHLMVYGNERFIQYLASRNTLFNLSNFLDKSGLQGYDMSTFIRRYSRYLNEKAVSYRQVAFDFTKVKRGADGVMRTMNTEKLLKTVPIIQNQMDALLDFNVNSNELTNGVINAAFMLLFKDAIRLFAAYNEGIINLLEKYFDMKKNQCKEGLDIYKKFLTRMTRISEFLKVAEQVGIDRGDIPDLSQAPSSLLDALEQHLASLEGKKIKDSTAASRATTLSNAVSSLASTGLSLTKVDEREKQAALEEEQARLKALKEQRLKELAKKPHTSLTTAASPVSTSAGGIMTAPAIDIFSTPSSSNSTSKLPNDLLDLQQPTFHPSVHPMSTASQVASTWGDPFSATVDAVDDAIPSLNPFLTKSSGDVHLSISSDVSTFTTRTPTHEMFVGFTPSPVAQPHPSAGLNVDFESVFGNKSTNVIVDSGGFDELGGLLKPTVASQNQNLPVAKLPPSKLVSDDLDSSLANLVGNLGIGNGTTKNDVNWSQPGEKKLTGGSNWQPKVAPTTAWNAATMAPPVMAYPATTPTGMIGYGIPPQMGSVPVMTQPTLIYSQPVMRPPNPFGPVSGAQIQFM
UniProt O00625, sequence (O00625 whole entry, looked up): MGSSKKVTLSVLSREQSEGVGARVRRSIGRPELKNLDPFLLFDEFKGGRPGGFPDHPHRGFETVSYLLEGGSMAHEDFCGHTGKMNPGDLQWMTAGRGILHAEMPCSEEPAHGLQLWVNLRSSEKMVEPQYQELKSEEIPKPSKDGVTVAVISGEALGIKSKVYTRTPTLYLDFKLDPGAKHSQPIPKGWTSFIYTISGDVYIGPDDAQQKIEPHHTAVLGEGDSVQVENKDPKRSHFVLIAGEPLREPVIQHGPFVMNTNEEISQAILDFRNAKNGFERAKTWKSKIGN
UniProt P48634, sequence (P48634 whole entry, looked up): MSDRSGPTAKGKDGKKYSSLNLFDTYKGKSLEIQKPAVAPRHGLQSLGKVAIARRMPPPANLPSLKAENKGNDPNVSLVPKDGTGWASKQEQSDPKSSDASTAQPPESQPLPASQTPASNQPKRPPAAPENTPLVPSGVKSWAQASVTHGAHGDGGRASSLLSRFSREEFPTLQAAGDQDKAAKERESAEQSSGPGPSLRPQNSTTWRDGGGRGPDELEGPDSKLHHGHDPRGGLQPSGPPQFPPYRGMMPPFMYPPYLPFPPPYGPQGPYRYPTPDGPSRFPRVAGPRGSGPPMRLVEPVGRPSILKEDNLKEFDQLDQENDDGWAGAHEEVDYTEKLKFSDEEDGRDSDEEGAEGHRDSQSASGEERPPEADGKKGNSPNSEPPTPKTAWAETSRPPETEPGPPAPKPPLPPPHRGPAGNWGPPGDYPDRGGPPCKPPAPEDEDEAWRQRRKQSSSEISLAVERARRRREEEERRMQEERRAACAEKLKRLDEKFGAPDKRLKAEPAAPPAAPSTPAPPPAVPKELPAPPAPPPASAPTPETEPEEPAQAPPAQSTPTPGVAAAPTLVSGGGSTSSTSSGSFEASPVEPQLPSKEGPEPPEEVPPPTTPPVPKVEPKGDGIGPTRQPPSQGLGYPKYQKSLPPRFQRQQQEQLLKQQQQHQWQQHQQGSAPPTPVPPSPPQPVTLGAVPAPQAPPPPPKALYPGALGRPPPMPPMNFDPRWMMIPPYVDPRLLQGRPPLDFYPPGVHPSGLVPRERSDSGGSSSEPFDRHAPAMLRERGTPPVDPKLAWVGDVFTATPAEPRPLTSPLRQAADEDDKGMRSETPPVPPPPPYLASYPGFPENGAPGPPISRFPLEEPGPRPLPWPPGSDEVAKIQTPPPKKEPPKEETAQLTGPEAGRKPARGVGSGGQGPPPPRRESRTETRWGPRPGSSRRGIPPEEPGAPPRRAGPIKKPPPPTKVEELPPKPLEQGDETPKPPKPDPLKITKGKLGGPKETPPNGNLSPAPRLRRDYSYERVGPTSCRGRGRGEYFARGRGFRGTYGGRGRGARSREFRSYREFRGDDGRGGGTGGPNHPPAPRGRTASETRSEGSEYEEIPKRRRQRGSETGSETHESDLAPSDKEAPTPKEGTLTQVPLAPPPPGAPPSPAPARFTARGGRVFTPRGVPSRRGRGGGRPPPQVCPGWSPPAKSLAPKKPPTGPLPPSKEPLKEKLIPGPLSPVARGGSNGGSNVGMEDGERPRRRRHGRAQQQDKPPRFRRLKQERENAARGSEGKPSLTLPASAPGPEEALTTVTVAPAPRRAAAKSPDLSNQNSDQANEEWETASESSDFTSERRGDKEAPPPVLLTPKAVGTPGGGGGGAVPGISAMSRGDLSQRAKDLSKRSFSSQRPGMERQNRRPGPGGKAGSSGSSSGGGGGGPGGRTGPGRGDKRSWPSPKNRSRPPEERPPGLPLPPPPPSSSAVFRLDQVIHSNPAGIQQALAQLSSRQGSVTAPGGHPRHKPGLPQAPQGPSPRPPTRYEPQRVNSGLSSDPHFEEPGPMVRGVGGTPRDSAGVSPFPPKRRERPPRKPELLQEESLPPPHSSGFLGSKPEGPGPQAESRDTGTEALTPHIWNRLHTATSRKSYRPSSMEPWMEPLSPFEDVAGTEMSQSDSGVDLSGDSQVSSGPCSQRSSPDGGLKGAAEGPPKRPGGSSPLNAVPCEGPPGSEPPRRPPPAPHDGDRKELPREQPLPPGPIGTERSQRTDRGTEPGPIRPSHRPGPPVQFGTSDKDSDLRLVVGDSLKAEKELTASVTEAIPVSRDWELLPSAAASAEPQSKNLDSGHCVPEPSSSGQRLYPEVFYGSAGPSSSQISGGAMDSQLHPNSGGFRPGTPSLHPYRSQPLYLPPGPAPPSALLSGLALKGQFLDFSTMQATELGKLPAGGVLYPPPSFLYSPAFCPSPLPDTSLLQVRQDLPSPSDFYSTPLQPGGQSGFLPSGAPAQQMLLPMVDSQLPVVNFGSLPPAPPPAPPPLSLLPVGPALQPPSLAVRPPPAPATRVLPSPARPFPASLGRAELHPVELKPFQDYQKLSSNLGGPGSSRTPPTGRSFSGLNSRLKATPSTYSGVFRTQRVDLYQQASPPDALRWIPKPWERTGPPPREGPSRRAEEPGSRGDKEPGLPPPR

| Target | log2 fold change (ibrutinib) | log2 fold change [1] | log2 fold change (ralimetinib) | log2 fold change [2] | log2 fold change [3] | log2 fold change [4] | log2 fold change [5] | log2 fold change [6] | log2 fold change [7] | log2 fold change [8] | log2 fold change (vemurafenib) | log2 fold change [9] | log2 fold change (barasertib) | log2 fold change [10] | log2 fold change (volasertib) | log2 fold change [11] | log2 fold change [12] | log2 fold change [13] | log2 fold change (saracatinib) | log2 fold change (sotrastaurin) |
| --- | --- | --- | --- | --- | --- | --- | --- | --- | --- | --- | --- | --- | --- | --- | --- | --- | --- | --- | --- | --- |
| PIR (UniProt O00625) | 0.029 | -0.01 | -0.017 | 0.019 | 0.254 (active) | -0.034 | 0.007 | -0.003 | 0.232 | -0.022 | -0.023 | 0.098 | -0.005 | 0.025 | 0.019 | -0.055 | 0.205 | -0.024 | -0.006 | -0.028 |
| PPP2R5C isoform 4 (UniProt Q13362) | 0.023 | -0.011 | -0.089 | -0.05 | -0.032 | -0.003 | 0.095 | 0.05 | 0.012 | 0.001 | 0.029 | 0.02 | -0.001 | 0.018 | -0.002 | 0.022 | -0.02 | -0.038 | 0.017 | -0.036 |
| PPOX (UniProt P50336) | 0.067 | -0.008 | 0.001 | 0.091 | 0.301 | -0.022 | -0.138 | 0.105 | 0.006 | 0.012 | 0.058 | 0.02 | -0.093 | -0.036 | -0.007 | -0.096 | -0.075 | -0.018 | -0.044 | -0.021 |
| PRRC2A (UniProt P48634) | 0.006 | -0.014 | -0.01 | -0.02 | 0.002 | 0.015 | -0.003 | -0.26 (active) | 0.003 | -0.026 | -0.006 | 0.008 | -0.013 | 0.107 | 0.012 | 0.013 | 0.05 | 0.008 | 0.049 | -0.014 |
| PYCR2 (UniProt Q96C36) | 0.012 | 0.002 | -0.007 | -0.032 | -0.007 | -0.026 | 0.001 | 0.013 | -0.017 | -0.016 | 0.004 | -0.005 | 0.006 | 0.036 | 0.016 | -0.001 | 0.099 | 0.012 | -0.012 | -0.014 |
| PICALM (UniProt Q13492) | -0.023 | 0.011 | -0.025 | -0.039 | -0.004 | -0.018 | 0.004 | 0.021 | -0.004 | -0.005 | -0.004 | -0.004 | 0.037 | 0.04 | 0.014 | 0.004 | 0.098 | -0.021 | 0.009 | -0.061 |
| PTPN1 (UniProt P18031) | -0.003 | -0.024 | 0.018 | 0.024 | 0.006 | -0.005 | -0.002 | 0.006 | 0.049 | 0.016 | 0.04 | -0.005 | 0.042 | -0.029 | -0.04 | 0.033 | -0.061 | -0.03 | 0.022 | 0.069 |
| PI4K2A (UniProt Q9BTU6) | -0.017 | 0.044 | 0.002 | -0.037 | -0.006 | -0.028 | 0.028 | -0.06 | 0 | -0.009 | -0.025 | 0.037 | 0.041 | -0.009 | -0.027 | 0.004 | 0.019 | 0.042 | -0.037 | 0.102 |
